From PubChem BioAssay AID504843 (Broad Institute, 2011)
About 360 (30%) of roughly 1,200 compounds were called active. A selection follows. Measured potencies and affinities stand elsewhere. A number with no mark means an inactive call. How the calls were made is not given here.

test: antibacterial activity by ATP level – BacTiter-Glo luminescence, cherry-picked samples, counter-screen, dose response (AID 504843); conditions: bacterial growth; series mostly up to 15 µM; activity change, negative = inhibition: at the top concentration;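 further: growth measured after 8 h incubation at 30 °C; 0% = median of sample compound wells and -100% = antibiotic control wells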

Point of comparison: `COc1ccccc1N(CC(=O)NC1CCCC1)C(=O)c1csnn1`, “activity change, negative = inhibition” value -23.1%. Against it:
- O=C(CCCc1nc2ccccc2s1)NC1CCOC1=O (configuration not stated) — higher, 8.2%
- Cc1cccc(NC(=O)CN(c2ccc(F)cc2)S(C)(=O)=O)c1 — higher, 14.4%
- Cc1cccc(CS(=O)(=O)c2ncc(Cl)c(C(=O)Nc3nnc(C(C)C)s3)n2)c1 — higher, -5.68%
- O=C(C[C@H]1C[C@H](C(=O)N2CCOCC2)[C@@]2(CCC3CCCC3)c3[nH]c4cc(-c5ccco5)ccc4c3CCN2C1=O)NCCCn1ccnc1 — higher, -7.23%
- CC(=O)Nc1ccc(/C=N/N2CCCCC2)cc1 — higher, -9.51%
- Cc1ccc(/C=C2/C(=N)N3N=C(CC(=O)N4CCCC4)SC3=NC2=O)o1 — higher, 1.5%
- C=CCN1C(=O)c2ccc(C(=O)N3CCC(C(N)=O)CC3)cc2C1=O — higher, -16.8%
- CC(NC(=O)c1ccc([N+](=O)[O-])o1)C12CC3CC(CC(C3)C1)C2 (configuration not stated) — higher, 22.9%
- CC(C)N1CCc2c(sc(NC(=O)c3ccc(S(=O)(=O)N4CCc5ccccc54)cc3)c2C(N)=O)C1 — higher, -10.4%
- Cc1ccc2nc(C(=O)O)c(C(=O)O)nc2c1 — higher, -2.68%
- NC(=O)Cn1c(-c2nonc2N)nc2ccccc21 — higher, 14.1%
- CC(C)c1nn2c(=O)cc(CSc3ccccc3NC(=O)c3ccccc3F)nc2s1 — higher, -10.6%
- CC(=O)c1ccc(NC(=O)CSc2nnc(C3CC3)n2C2CC2)cc1 — higher, -7.46%
- COc1ccc(-n2c(Cc3cccn3C)nnc2SCC(=O)NCc2ccc(F)cc2)cc1 — higher, -10.8%
- Cc1ccc2cc(CCNC(=O)C(=O)c3c(C)[nH]c4ccccc34)c(=O)[nH]c2c1 — higher, -3.49%
- O=C(Nc1ccc(F)cc1)Nc1cc(S(=O)(=O)N2CCOCC2)ccc1N1CCCC1 — higher, 4.61%
- O=C(/C=C/c1ccccc1)Nc1cc(S(=O)(=O)N2CCOCC2)ccc1N1CCCC1 — higher, -3.5%
- Nc1ccn(CC(=O)N2CCN(c3ccccn3)CC2)c(=O)n1 — higher, -4.25%
- CC(Sc1ccsc1[N+](=O)[O-])C(=O)N1CCN(c2ccccn2)CC1 (configuration not stated) — higher, -3.67%
- COC(CNc1ncnc2sc(-c3ccccc3)cc12)OC — higher, -3.03%
- Cc1cccc(-c2nnc(-c3cccc(NC(=O)Cc4cccs4)c3)o2)c1 — higher, 9.27%
- O=C(CSc1nnc(-c2cccnc2)o1)Nc1ccc(Cl)cc1 — higher, -0.908%
- CSc1cccc(NC(=O)CN(C)S(=O)(=O)c2cnc[nH]2)c1 — higher, -5.56%
- C[C@H](NC(=O)c1nc[nH]c1C(=O)NCCCCCNC(=O)OC(C)(C)C)c1ccccc1 — higher, -1.97%
- CC1CCN(C(=O)c2[nH]cnc2C(=O)N[C@@H](C)C(=O)OC(C)(C)C)CC1 — higher, 12.1%
- CCCCCCCN(c1ccccc1)[C@@H]1C[C@H]2CCCC(=O)N3CC[C@@H](C1)[C@@H]23 — higher, 14.7%
- CCOC(=O)c1c(C)[nH]c(C(=O)N(C)Cc2cccc(OC)c2OC)c1C — higher, 1.41%
- O=C1CN2C(=Nc3ccc(Br)cc3C2c2ccccc2)CCN1 (configuration not stated) — higher, -8.09%
- CC[C@H]1OC(=O)[C@H](C)[C@@H](O[C@H]2C[C@@](C)(OC)[C@@H](O)[C@H](C)O2)[C@H](C)[C@@H](O[C@@H]2O[C@H](C)C[C@H](N(C)C)[C@H]2O)[C@](C)(O)C[C@@H](C)CN(C)[C@H](C)[C@@H](O)[C@]1(C)O — higher, 3.48%
- O=[N+]([O-])c1ccc(/C=N/n2c(CO)nc3ccccc32)s1 — higher, 8.29%
- Cc1nn(-c2ccccc2)c2nc3c(cc12)C(=O)CCC3 — higher, -3.6%
- O=C(CN1CCC(n2nnc3cc(F)ccc32)CC1)NCc1ccco1 — higher, 19.3%
- Nc1nc2n(n1)C(c1cccc(Br)c1)CC(c1ccccc1)N2 (configuration not stated) — higher, 16.8%
- Nc1ccccc1S(=O)(=O)NC1=NCCCCC1 — higher, -0.169%
- CCOc1ccc(-c2c(C(=O)N/N=C/c3c[nH]c4ccccc34)nnn2-c2nonc2N)cc1 — higher, -17.8%
- Cc1ccc(NC(=O)c2ncn(CCCNCc3ccccn3)n2)cc1C — higher, 11.9%
- Cc1ccc(NC(=O)NCc2ccccn2)cc1Cl — higher, 5.48%
- COc1ccc(CN2CCN(C(=O)C3CCC(CNS(=O)(=O)c4ccccc4)CC3)CC2)c(OC)c1OC (configuration not stated) — higher, -7.46%
- Cc1nc2ncnn2c(C)c1CCC(=O)N1CCCCC1 — higher, -5.84%
- COc1ccc(Nc2cc(C)nc3nc(C)nn23)c(OC)c1 — higher, -1.6%
- CSc1ccc(NC(=O)N2CCN(c3nc4ccccc4s3)CC2)cc1 — higher, 11.1%
- O=C(Cn1cc([N+](=O)[O-])cn1)N1CCN(c2ccccc2)CC1 — higher, -8.94%
- COCCC1CCCCN1C(=O)c1cccc(OC2CCN(S(C)(=O)=O)CC2)c1 (configuration not stated) — higher, 5.98%
- CCN1CCN(CCCNc2ncnc3nc[nH]c23)CC1 — higher, -22.4%
- C1=C(CCNc2ncnc3c2cnn3-c2ccccc2)CCCC1 — higher, 9.72%
- COc1ccc(-c2c(-c3cc(OC)cc(OC)c3)n(C)c3ccc(-c4ccc(S(N)(=O)=O)cc4)cc23)cc1 — higher, 4.16%
- CC(C)c1ccc(C(=O)CN2C(=O)NC3(CCc4ccccc43)C2=O)cc1 (configuration not stated) — higher, 23.7%
- Cc1nc(Cl)c(C(=O)NCc2ccccc2)c(C)c1Cl — higher, -15%
- C#CCOCCOCCOCCNc1nc(N2CCN(C(=O)Cn3cc(CC(C)O)nn3)CC2)nc(N2CCN(C(=O)[C@H](CCCCN)n3cc(CCCC)nn3)CC2)n1 (some centres not stated) — higher, 17.3%
- O=C(C1CCCO1)N1CCN(c2c3c(nc4cc(-c5ccc(F)cc5)nn24)CCC3)CC1 (configuration not stated) — higher, -10.4%
- Nc1nc(CN2CCCCC2)cs1 — higher, -6.99%
- Nc1nc(NCC2CCCO2)nc(Nc2cccc(Cl)c2)c1[N+](=O)[O-] (configuration not stated) — higher, -11.3%
- O=C(NCc1ccccc1)C(=O)NCC1OCCN1S(=O)(=O)c1ccc([N+](=O)[O-])cc1 (configuration not stated) — higher, -9.98%
- COC(=O)c1ccc(Cl)cc1NC(=O)/C=C/c1ccc(C)o1 — higher, -1.54%
- CC(NC(=O)c1ccc([N+](=O)[O-])cc1[N+](=O)[O-])c1ccc(-c2ccccc2)cc1 (configuration not stated) — higher, -11.2%
- O=C(Cn1nc(C(F)(F)F)c2c1CCCC2)NCc1ccco1 — higher, 13.5%
- O=C(Nc1ccc(F)cc1)C1CC(=O)N(Cc2ccco2)C1 (configuration not stated) — higher, -1.25%
- CN(Cc1cn[nH]c1-c1ccc(-c2ccccc2)cc1)CC1CCOCC1 — higher, 3.47%
- COc1ccc2c(c1)c1c3n2CCN(C)C3=NCC1 — higher, 7.69%
- CC(C)C(C(=O)NC1CCCC1)N(CC1CCCO1)C(=O)CNS(=O)(=O)c1ccccc1 (configuration not stated) — higher, 12.5%
- CCCCC(=O)N(c1ccc(C)c(C)c1)C1C=CS(=O)(=O)C1 (configuration not stated) — higher, -16.1%
- COc1cc(CNc2ccc3[nH]c(=O)[nH]c3c2)ccc1OCC(=O)NC(C)(C)C — higher, -22.4%
- Cc1nc2ccccn2c1/C(O)=C1\C(=O)C(=O)N(CCN(C)C)C1c1ccco1 (configuration not stated) — higher, 10.2%
- CCN(C[C@H]1N[C@@](Cc2ccccc2)(C(=O)OC)[C@H]2C(=O)N(C)C(=O)[C@@H]12)C(C)=O — higher, 11.5%
- CCOCCOc1nc2c(c(=O)n(C)c(=O)n2C)n1Cc1ccc(C)cc1 — higher, 11.6%
- CCc1cccc2c1NC(=O)C2(O)N1CCCC(C)C1 (configuration not stated) — higher, -12.5%
- COc1ccc(/C=C/C(=O)Nc2ccccc2C(=O)O)cc1OC — higher, 0.824%
- CCOC(=O)c1ccccc1NC(=S)N1CC(C)CC(C)C1 (configuration not stated) — higher, -8.99%
- CC1(C)CC(=O)c2cc3c(nc2C1)CC(C)(C)CC3=O — higher, -9.4%
- CC(C)NC(=O)CN1CCN(C(=O)c2ccc3oc(CCCc4ccccc4)nc3c2)CC1 — higher, -4.91%
- Cc1nn(C)c(C)c1S(=O)(=O)N(CC(=O)NCCCN1CCC(C)CC1)c1ccc(C(C)C)cc1 — higher, -6.13%
- O=C(CN(Cc1ccccc1Cl)C(=O)CNS(=O)(=O)c1ccc(F)cc1)NCC1CCCO1 (configuration not stated) — higher, 4.69%
- O=C(CSc1ncnc2ccccc12)NCc1ccco1 — higher, -2.79%
- COc1ccccc1N1CCN(C(=O)CSc2nnc(NC(=O)C(C)C)s2)CC1 — higher, -8.54%
- Cc1ccc(Cn2c(=O)oc3ccccc32)cc1 — higher, 13.9%
- Cc1cccc(NC(=S)N/N=C/c2c[nH]c3ccccc23)c1 — higher, 6.24%
- CC1CCCN(C(=O)c2nn(C)c3c2CSc2ccccc2-3)C1 (configuration not stated) — higher, -0.156%
- O=C(NCCNC(=O)c1ccccc1F)c1ccccn1 — higher, -8.38%
- CCCC(=O)NC1=C(C#N)C2(CCCC2)Cc2ccccc21 — higher, 10.7%
- COc1ccccc1NC(=O)NCCCCc1ccccc1 — higher, 4.63%
- COc1ccccc1NC(=S)NC1CC2CCC1C2 (configuration not stated) — higher, 9.45%
- O=C(CN1CCN(c2ccccc2)CC1)N1N=CCC1c1ccccc1 (configuration not stated) — higher, 1.93%
- Cc1cc(C)n2nc(SCC(=O)N3CCN(c4ccccc4)CC3)nc2n1 — higher, 15.8%
- CCCSc1nnc(CNS(=O)(=O)c2ccc(C)cc2)n1C — higher, 6.19%
- COC(=O)[C@H](CC(C)C)N(Cc1ccccc1)S(=O)(=O)N(Cc1ccccc1)[C@@H](CC(C)C)C(=O)OC — higher, 6.02%
- CCN(CC)S(=O)(=O)c1ccc(OC)c(NC(=O)c2ccc(=O)[nH]c2)c1 — higher, -9.57%
- Nc1cc(S(=O)(=O)C(F)(F)F)ccc1C(=O)O — higher, -21.2%
- N#Cc1cccc(Nc2c3c(nc4ccccc24)CCCC3)c1 — higher, 12.8%
- CC(=O)c1ccccc1OCC(O)CN1CCN(C(c2ccccc2)c2ccccc2)CC1 (configuration not stated) — higher, 4.45%
- O=C1c2cccc3cccc(c23)C(=O)N1CC1CCN(CC(O)COc2ccc3ccccc3c2)CC1 (configuration not stated) — higher, 1.01%
- Cc1cc(C)c(C#N)c(SCS(=O)c2ccc(C(C)(C)C)cc2)n1 (configuration not stated) — higher, -2.71%
- C#CCNC(=O)C1=C[C@H](c2csc3ccccc23)[C@@H](CCCO)[C@H](OCC)O1 — higher, -8.78%
- CN(C/C=C/c1ccccc1[N+](=O)[O-])Cc1ccccc1 — higher, 21.6%
- O=S(=O)(c1cc(Cl)cc(Cl)c1O)N1CCC2(CC1)OCCO2 — higher, 12.8%
- Cc1cccn2c(=O)c3cc(S(=O)(=O)c4ccccc4)c(=N)n(Cc4ccco4)c3nc12 — higher, 0.723%
- O=C(O)[C@@H](c1ccccc1)N1Cc2ccccc2C1=O — higher, -11.7%
- CC1CC(=O)N(c2ccc(Br)cc2)C(=O)C1 — higher, 18.8%
- COc1ccc(OCc2nnc(SCC(=O)N3C(C)CCCC3C)o2)cc1 (configuration not stated) — higher, -3.56%
- CC(C)(C)c1cc(NS(=O)(=O)c2ccc3c(c2)OCCO3)on1 — higher, 17.8%
- O=C(COc1ccc([N+](=O)[O-])cc1)Nc1cccc2nsnc12 — higher, -9.01%
- Cc1cc(NC(=O)c2ccc([N+](=O)[O-])cc2)n(C)n1 — higher, 1.54%
